# A selection: hits, their analogues and other compounds. The true share with any hit is near 11%.
# Coupling enz: inhibits coupling enzyme system, counter-screen for aldolase hits. 0.67% of 290,000 active. activity change, negative = inhibition, % at 58.2 µM, hits read low. coupling enzyme system counterscreen, AmpLite Red fluorescence; in the data active = activity change below about -30%
#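 First, compound is pin-transferred into glyceraldehyde-3-phosphate coupling-enzyme reagent at 57.5 uM final and held 10 min at RT. Next, substrate, coupling system and AmpLite Red are added. After 20 min RT, fluorescence (525/598 nm) is read.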
# Sfp PPTase inh: Sfp phosphopantetheinyl transferase inhibition; Biochemical Sfp PPTase activity, qHTS; Potency, µM, without a hit: largest response in the series, negative = inhibition, usual class: inhibitors; 3.5% of 310,000 active;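 note: the enzyme is Sfp with the accession as filed and its product quenches rhodamine fluorescence; potency is the fitted concentration of half-maximal effect; 0% = enzyme reaction without inhibitor and -100% = no enzyme wells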
#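 Step 1, compound plus 15 nM Sfp-PPTase, 15 min, room temperature. Step 2, add rhodamine-CoA (5 uM) and BHQ-2-YbbR (12.5 uM). Step 3, read 525/598 nm fluorescence at 0 and 30 min.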
# G9a inh: G9a (human) methyltransferase inhibition | Potency, µM (series often up to 102 µM), without a hit: top-dose activity, negative = inhibition, actives largely listed as inhibitors | G9a H3K9 monomethylation, AlphaScreen, 2 h | 8.8% of 350,000 active | Q96KQ7 | AID 504332; note: potency is the fitted concentration of half-maximal effect; nearly all actives have a fitted effect of over 75% in size
# Target sequence (Q96KQ7 913-1193 limits assumed): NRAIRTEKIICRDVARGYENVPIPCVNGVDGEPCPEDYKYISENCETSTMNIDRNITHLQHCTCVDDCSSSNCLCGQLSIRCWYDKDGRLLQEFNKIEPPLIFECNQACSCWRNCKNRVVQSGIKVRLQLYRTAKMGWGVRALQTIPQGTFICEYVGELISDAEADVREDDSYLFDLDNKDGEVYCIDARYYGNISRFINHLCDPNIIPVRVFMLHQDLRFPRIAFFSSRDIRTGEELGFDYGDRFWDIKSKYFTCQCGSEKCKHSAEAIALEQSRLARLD
#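 Using a bead-based AlphaScreen, monomethylated H3K9 product from 2 h room-temperature reactions (G9a 20 nM, peptide 500 nM, SAM 20 uM) was detected with 0.5 ug/mL rabbit anti-H3K9me1 antibody.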
# Tau fibril FP: inhibitors of human tau fibril formation; P10636; K18 P301L tau heparin fibrillization, Alexa594 FP, 6 h; Potency, µM (top dose mostly 57.7 µM), for inactives: at the top dose activity, negative = inhibition, actives largely listed as inhibitors; 0.39% of 280,000 active; AID 1468; note: potency is the fitted concentration of half-maximal effect; nearly all actives have a fitted effect of over 55% in size
# Target sequence (P10636 561-689 P618L limits assumed): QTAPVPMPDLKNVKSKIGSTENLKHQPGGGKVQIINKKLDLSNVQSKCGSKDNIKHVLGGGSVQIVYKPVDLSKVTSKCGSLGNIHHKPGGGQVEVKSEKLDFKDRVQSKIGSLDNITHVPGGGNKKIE
#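 Human tau K18 […] P301L fragment, 15 uM unlabeled plus 0.24 uM Alexa 594-labeled tau (final), with compound and 20 uM heparin in 100 mM sodium acetate pH 7; 6 hr at 37 C, then Alexa 594 FP read.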
# Tau ThT inhib: blocks human tau fibril formation measured by thioflavin T; recombinant tau K18 P301L, heparin-induced fibrillization, ThT fluorescence; P10636; Potency, µM (titrated, usually from 57.4 µM), inactives show top-dose activity, negative = inhibition, actives largely listed as inhibitors; 2.1% of 270,000 active; note: potency is the fitted concentration of half-maximal effect; nearly all actives have a fitted effect of over 55% in size
#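 Heparin-induced fibrillization of the P301L-mutant K18 repeat-domain fragment of human tau was followed by ThT binding in quantitative high-throughput format.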
# Tau fluor counter: counter-screen for tau fibril formation inhibitors; tau K18 P301L Alexa594 fluorescence, heparin fibrillization; Potency, µM (titrated, usually from 57.7 µM), without a hit: at the top dose activity change, negative = decrease; 0.93% of 280,000 active; AID 1463; note: potency is the fitted concentration of half-maximal effect; nearly all actives have a fitted effect of over 55% in size
#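 Human tau K18 P301L (15 uM unlabeled, 0.24 uM Alexa 594-labeled) in 100 mM sodium acetate pH 7 with 20 uM heparin, 6 hr at 37 C. ThT 30 uM added, 1 hr ambient; Alexa 594 FP and total fluorescence read at 555/632 nm.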
# Starred values were filed as active, the others as inactive; u = inconclusive; x = no result shown; [ ] = another dose, or the depositor's remark. Unless noted, calls come from the whole dose curve; as a rule, active = well fitted curve in the direction sought with a large enough effect; inconclusive = small, poorly fitted or top-dose-only effect, or another doubt; inactive = no such curve, though single readings can be large; an effect the other way counts as inactive or inconclusive. Unless noted, % is set by controls: 0 for no effect and ±100 for the full control effect.
SMILES,Coupling enz,Sfp PPTase inh,G9a inh,Tau fibril FP,Tau ThT inhib,Tau fluor counter
Brc1ccccc1OCCCN1CCOCC1,2,-20%,7.9µM*,5%,2%,4%
CN(C)c1ccc(NC(=O)Oc2ccccc2)cc1,-2,79µM*,1.6µM*,u,14µM*,u
CCc1ccc2c(CN3CC=C(c4ccccc4)CC3)cc(=O)oc2c1,9,0%,-12%[59 µM],-16%,u,-10%
Brc1cc2c(cc1CN1CCN(c3ccccc3)CC1)OCCO2,0,1%,u,x,x,x
O=C1NC(=O)N(c2ccccc2)C(=O)/C1=C\c1ccc([N+](=O)[O-])s1,-12,13µM*,8.9µM*,u,x,u
CCCC[N+]12C3CC(C(CC)[C@H]1O)[C@@H]1C(O)C4(C[C@@H]12)c1ccccc1N(C)C34 (some centres not stated),2,1%,x,0%,-7%,-9%
CN(CCOc1ccc(C=C2C(=O)NC(=O)NC2=O)cc1)c1ccccn1,4,79µM*,45µM*,-2%,u,-3%
C=C(C)[C@]12C[C@@H](C)[C@@]34OC(Cc5ccccc5)(O[C@@H]1[C@@H]3C=C(COC(=O)Cc1cc(OC)c(O)cc1I)C[C@]1(O)C(=O)C(C)=C[C@@H]41)O2,-6,16%,22%[59 µM],-8%,-4%,u
N[C@H]1C[C@H]1c1ccccc1,0,10%,-43%[12.7 µM],x,x,x
COc1cc(CN2CCN(C(=O)COc3ccccc3)CC2)cc(OC)c1OC,0,-23%,u,-1%,-1%,2%
C=CCN1C(=O)NC(=O)C(Cc2ccc(OC)c(OC)c2)C1=O (configuration not stated),-8,u,u,-27%,u,-8%
CN1C(=O)C(=Cc2sc(=O)n(-c3ccccc3)c2N2CCCCC2)C(=O)N(C)C1=O,-7,-11%,50µM*,-16%,25µM*,-16%
NC(=S)/N=C/c1c(O)[nH]c(=O)[nH]c1=O,2,-18%,79µM*,u,u,-11%
COC(=O)N(c1ccccc1)P1(=S)OCCO1,-2,5.6µM*,46%[59 µM],u,u,-1%
COc1cccc(C2=CC(c3cc(Br)ccc3F)n3nnnc3N2)c1 (configuration not stated),x,x,11µM*,u,u,-17%
O=c1[nH]c(=S)[nH]c(O)c1N=Nc1ccc2c(c1)OCO2,0,0%,u,8%,4µM*,-11%
O=C(NC(=S)Nc1ccccc1N1CCCC1)c1ccccc1Br,x,18%,10µM*,x,x,x
CCN(CC)C(=O)c1ccc2c(c1)C1C(Cl)C(Sc3ccccc3[N+](=O)[O-])CC1C(C(=O)O)N2 (configuration not stated),-6,45µM*,7.9µM*,u,u,u
C[n+]1ccc(-c2ccncc2)cc1,2,-6%,16µM*,-1%,-1%,-3%
Cc1c(Cl)ccc2sc(N3CCN(C(=O)CCS(=O)(=O)c4ccc(F)cc4)CC3)nc12,x,x,2%[59 µM],-9%,u,-17%
O=C(OCC(=O)c1ccc([N+](=O)[O-])cc1)/C(=C/c1ccc(Cl)cc1)NC(=O)c1ccccc1,-1,u,7.9µM*,u,28µM*,-14%
CC(C)=CCCC1(C)C=Cc2c(O)c3c(c(CC=C(C)C)c2O1)OC12C(CC4CC1C(C)(C)OC2(C/C=C(/C)C(=O)O)C4O)C3=O (configuration not stated),0,-15%,-7%[2.33 µM],-3%,u,-17%
O=NN1CCCC1c1cccnc1 (configuration not stated),x,26%,17%[59 µM],-3%,0%,1%
CCCCCC[C@H]1C(=O)O[C@H](C)[C@H](NC(=O)c2cccc(NC=O)c2O)C(=O)O[C@@H](C)[C@H]1OC(=O)CC(C)C,4,12%,1%[21.5 µM],x,x,x
COc1ccc(N2C(=O)NC(=O)/C(=C/c3ccc4c(c3)Cc3ccccc3-4)C2=O)cc1,4,56µM*,3.5µM*,u,u,-19%
CN1CCN(c2cc(N3CCCC3)c([N+](=O)[O-])cc2F)CC1,-2,24%,u,-6%,u,-7%
O=P1(Oc2ccccc2)CC=CC(COC(c2ccccc2)(c2ccccc2)c2ccccc2)O1 (configuration not stated),0,-3%,x,x,x,x
O=c1c(/C=N/N2CCOCC2)c(O)n(-c2ccccc2)c(=S)n1-c1ccccc1,5,-23%,50µM*,0%,4%,2%

# Compound activity (PubChem)
